BJeLR viability: kills HRASV12-expressing BJeLR cells | actives 0.17% (n = 300,000) | AID 1554 | inhibition, % (no concentration beside the values) | BJeLR (HRASV12) viability, CellTiter-Glo ATP luminescence, 48 h; in the data active means inhibition above about 50%
PrPC surface inh: inhibitors of human cell surface prion protein PrPC; TR-FRET read-out; P04156; inhibition, % at 13.8 µM; actives 0.43% (n = 370,000); in the data active means inhibition above about 24%; further: 0% = median of the test wells and 100% = reference compound wells
MazEF act: increases E. coli MazEF RNase cleavage of RNA | P0AE70 | FAM/BHQ RNA-DNA oligo cleavage fluorescence, 5 h | activation, % at 20 µM | actives 0.32% (n = 350,000) | AID 504720; in the data active means activation above about 50%
PrP UTR inh: inhibition of PrP 5' UTR reporter expression; cell-based PrP 5' UTR mRNA reporter, plate reader; inhibition, % (no concentration beside the values); actives 0.35% (n = 340,000); AID 488862; in the data active means inhibition above about 52%; further: 0 = median of the neutral control wells
PrPC TRFRET cf: confirmation of inhibitors of cell surface human prion protein | shares compounds with PrPC surface inh | cell surface PrPC level, TR-FRET | inhibition, % at 13.8 µM | actives 65% (n = 1,500) | AID 743200; in the data active means inhibition above about 25%
LD9 cytotox: kills or reduces viability of LD9 cells in PrPc counter-screen; LD9 cells cytotoxicity, luminescence viability; inhibition, % at 13.8 µM; shares compounds with PrPC surface inh; actives 29% (n = 1,500); in the data active means inhibition above about 9.5%
Active calls of the source: *; nt = no result shown. In the library only some 1.1% were active in any assay of this set; here they are far more common.

SMILES	BJeLR viability	PrPC surface inh	MazEF act	PrP UTR inh	PrPC TRFRET cf	LD9 cytotox
CC1=C(O)C(=O)C=C2C1=CC=C1C2(C)CCC2(C)C3CC(C)(C(=O)O)CCC3(C)CCC12C (stereo not drawn)	nt	62*	-8	24	89*	98*
Cc1cc(Br)cn2c(Cc3cccc(Cl)c3)c(-c3cccc(Cl)c3)nc12	nt	-7	nt	nt	nt	nt
c1ccc(-c2nc(-c3ccccn3)no2)cc1	14	-7	9	46	nt	nt
Cc1cccc[n+]1C1C(c2ccc([N+](=O)[O-])cc2)C(C#N)=C(C(=C=[N-])C#N)NC1(O)C1CC1 (stereo not drawn)	0	39*	29	-13	-4	2
Cc1ccc(NS(=O)(=O)c2cc(C(=O)NCc3ccccn3)ccc2Cl)cc1C	-6	47*	0	-10	60*	6
N#Cc1c(-c2ccccc2)nc(SCC(=O)NC2CCCCC2)[nH]c1=O	nt	36*	6	3	39*	-10
Cc1c([N+](=O)[O-])c(C/C=N/O)nn1C	-11	33*	-8	-8	7	-3
C[C@@H]1CCCN1c1ccc2c(c1)OCCCN(C1CC1)S2(=O)=O	nt	3	nt	nt	nt	nt
CCC(C)(C)n1nnnc1CN1CCC(c2nc3ccc(C)cc3[nH]2)CC1	-11	33*	-3	-5	32*	1
CC(C)=CCC[C@](C)(O)C1CC[C@]2(C)C1C(O)CC1[C@@]3(C)CCC(O)C(C)(C)C3C(O[C@@H]3OC(CO)C(O)C(O)C3O[C@@H]3OC(C)C(O)C(O)C3O)C[C@]12C (stereo partly drawn)	nt	-5	-1	-6	nt	nt
Cc1c(C(=O)NCc2ccc3c(c2)cc(C)n3C)cccc1[N+](=O)[O-]	-3	34*	-8	-8	8	-2
CCN1C(=O)[C@H]2[C@H]3CN=C(SCc4ccccc4)N3[C@@](Cc3ccccc3)(C(=O)OC)[C@H]2C1=O	nt	1	14	-17	nt	nt
CCOC(=O)c1c(-c2ccc(C)s2)csc1N	2	70*	4	-1	54*	-2
CN(Cc1ccccc1)C(=O)OCc1cn(Cc2ccccc2F)nn1	nt	5	nt	nt	nt	nt
O=C(Nc1cccc(S(=O)(=O)Nc2ccc(Cl)cc2)c1)c1cc2c(s1)CCCC2	-2	27*	9	-3	32*	-3
N#Cc1ccccc1NC(=O)CSc1nnc(-c2ccc(F)cc2)n1-c1ccccc1	-3	38*	-32	-2	29*	2
Cn1c(=O)c(=O)n(C)c2cc(S(=O)(=O)N3CCN(c4ccccc4Cl)CC3)ccc21	nt	5	nt	nt	nt	nt
Cc1ccccc1NC(=O)CNC(=O)c1ccc(C(F)(F)F)cc1	-1	2	-11	-7	nt	nt
COc1ccccc1CCn1cnc(-c2ccc(Cl)cc2)c1CC(C)C	nt	4	nt	nt	nt	nt
OC[C@@H]1CN(Cc2ccc(Cl)cc2)C[C@H](n2cnc3c(NC4CCCC4)ncnc32)O1	nt	28*	nt	nt	35*	-5
COc1ccc2[nH]c(C(=O)Nc3ccc(C)c(F)c3)cc2c1	-6	39*	1	-38	99*	5
CC1CCCC(C)N1C(=O)CSc1nnc(COc2ccccc2)n1-c1ccccc1 (stereo not drawn)	-3	37*	5	-24	34*	-4
COc1ccc(NC(=O)c2c(N)no[n+]2[O-])cc1	-4	26*	-1	-18	25*	-7
CC(C)C[C@H]1COc2cc(Br)ccc2S(=O)(=O)N1Cc1cccc(Cl)c1	nt	1	nt	nt	nt	nt
CC(=O)Nc1sc2c(c1-c1nc3ccccc3s1)CN(C(C)C)CC2	nt	38*	-237	31	10	26*
SMILES	BJeLR viability	PrPC surface inh	MazEF act	PrP UTR inh	PrPC TRFRET cf	LD9 cytotox
Brc1ccc(-c2nnc3sc(CNC4CCCC4)cn23)cc1	-13	46*	-21	-13	58*	-3
CCN(CC(=O)Nc1c(F)cccc1F)C(=O)c1cc(-c2cccs2)nn1-c1ccccc1	0	25*	-2	-20	28*	-8
Cc1cc(C)cc(CC(Cc2nc3ccccc3[nH]2)c2nc3ccccc3[nH]2)c1 (stereo not drawn)	-1	28*	-23	-5	30*	1
COC(=O)CSc1nc(COc2ccccc2)nc2ccccc12	-6	49*	0	-8	66*	-6
CSc1cccc(NS(=O)(=O)c2ccc3c(c2)CCN3C(C)=O)c1	18	25*	8	-14	21	15*
O=C(Nc1ccccc1)Nc1ccc2c(c1)CCC2	5	5	6	-61	nt	nt
C1=C(CCNc2ncnc3c2[nH]c2ccccc23)CCCC1	nt	40*	13	-41	40*	22*
CC1CCC(NC(=O)c2cc3c(s2)CCCC3)CC1 (stereo not drawn)	1	50*	-5	-57	63*	2
Cn1c(CNC(=O)C2CCCCC2)cc2cc(Cl)ccc21	4	31*	0	-24	35*	-5
Cc1ccc(S(=O)(=O)NCCCN2CCCC2)cc1	10	55*	-2	-31	-1	-10
Cc1cc(O)c(C(C)C)cc1C1(c2cc(C(C)C)c(O)cc2C)OC(=O)c2ccccc21	0	25*	5	-18	16	-7
CC(CCN1CCC(C(O)(c2ccccc2)c2ccccc2)CC1)Oc1cc(F)cc(F)c1 (stereo not drawn)	nt	-12	nt	nt	nt	nt
CO[C@@H]1[C@@H](OC(N)=O)[C@@H](O)[C@H](Oc2ccc3c(O)c(NC(=O)c4ccc(O)c(CC=C(C)C)c4)c(=O)oc3c2C)OC1(C)C	nt	7	nt	nt	nt	nt
CCOC(=O)C1=CN(Cc2cccc(F)c2)S(=O)(=O)N(C)C1c1ccccc1 (stereo not drawn)	nt	8	2	-54	nt	nt
COc1ccc(-c2nc3c(C)cc(Br)cn3c2CC(C)(C)C)cc1OC	nt	42*	nt	nt	52*	-4
COc1cc(C(C)=O)ccc1Oc1ncnc2c1cnn2-c1ccc(C)c(C)c1	14	-3	-6	-22	nt	nt
CCOc1ccc2[nH]cc(C(=O)NCc3ccccc3)c(=O)c2c1	1	25*	9	-6	18	6
CC(=O)C1=CN(CC2CCCCC2)CCC1=O	nt	2	-1	-17	nt	nt
CCCNC(=O)Nc1ccc2c(c1)C(=O)N(C)[C@H]1CC[C@@H](CC(=O)OC)O[C@H]1CO2	nt	-10	nt	nt	nt	nt
Cc1nn(Cc2c(Cl)cccc2Cl)c(C)c1NC(=O)CCCn1nc(C)c([N+](=O)[O-])c1C	-10	-11	4	-8	nt	nt
CN(C)S(=O)(=O)c1ccc(NC(=O)CSc2ncnc3ccccc23)cc1	2	50*	2	-9	53*	-13
Cc1cccc(C(O)c2ncc(-c3ccc(Cl)cc3)[nH]2)c1C (stereo not drawn)	nt	3	nt	nt	nt	nt
Oc1ccc2ccc3[nH]cnc3c2c1	0	32*	-2	-15	6	-7
CN(C)CCCN1CC(=O)N2CCc3ccc(Br)cc3C2CC1=O (stereo not drawn)	nt	-1	nt	nt	nt	nt

Assay outcomes as filed in PubChem BioAssay.
